The panel holds about 83,000 compounds, 20% with a hit somewhere; the sample as a whole holds those more often.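 A percent growth of 40 corresponds to 60% growth inhibition; 0 means no net growth; -100 means all cells died. Active threshold: below 10.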 Values without a mark were called inactive. Activity calls are given as the source filed them.

For this assay, the system named is MDA-MB-468 breast. Kind of assay: NCI-60 one-dose screen, 48 h (100 = growth as untreated, 0 = no growth, -100 = all killed). Conditions: 10 µM unless noted.
On to `CCOC(=O)c1c(N)c(C#N)cn1-c1cc(OC)c(OC)c(OC)c1`, for which the growth is 103%.

As for `O=S(=O)(O)c1ccc(O)c(C2CCCCC2)c1`, the growth is 103%. On to `OC1OC(COC(c2ccccc2)(c2ccccc2)c2ccccc2)C(O)C(O)C1O` (stereo not given), for which the growth is 89.7%. The same measure for `Nc1c(C(=O)Nc2ccccc2Cl)sc2nc3c(cc12)C(=O)CCC3`: 24.9%; for `c1ccc2c(N=NSc3ncnc4nc[nH]c34)c3ccccc3nc2c1`: -55.1% (active).

With `CC1(C)OC2=C(CC1Br)C(=O)C(=O)c1ccccc12` (stereo not given), the growth was -87.1% (active). As to `COC(=O)[C@]1(C)CCC[C@]2(C)[C@H]3C[C@H]4C(C(C)C)=C[C@]3(CC[C@H]21)[C@@H]1C(=O)CC[C@H](OCCC#N)[C@@H]14`, the growth is 70.5%. The same measure for `CC(=O)n1cc([C@H]2CC[C@H](c3cn(C(C)=O)c4ccccc34)c3c2[nH]c2ccccc32)c2ccccc21`: 92.9%; for `COc1ccc2c(c1)c(-c1nn3cc(-c4cccs4)nc3s1)cn2C`: 71.5%. Take `Cc1ccc(NC(=O)/C=C/c2ccc(OCCCOc3ccc4c(C)cc(=O)oc4c3)cc2)cc1`: the growth is 77.5%. The same measure for `COc1ccc2ncccc2c1Cc1c(OC)ccc2ncccc12`: 8.37% (active); for `CN(CCc1ccccc1)C(=S)N(C(=O)c1ccc([N+](=O)[O-])cc1)c1ccc(Cl)cc1`: 37.4%.

On to `COc1ccc(-c2cn[nH]c2-c2cc(OC)c3c(c2)OCO3)cc1`, for which the growth was 36.1%. The same measure for `COC(=O)/C(CCC=C(C)C)=C1\[C@@H](OC(C)=O)C[C@@]2(C)[C@H]1CC(=O)N[C@H]1[C@@]3(C)CCNC(=O)[C@@H](C)[C@@H]3CC[C@@]12C`: 99.7%; for `NC(N)=N/N=C(/c1ccccc1)c1ccc(N)cc1`: 119%. The same measure for `O=C1/C(=C/c2ccc(OCc3ccccc3)cc2)Oc2cc(OCCN3CCCCC3)ccc21`: 48.3%. The same measure for `Nc1c(Cl)cccc1[N+](=O)[O-]`: 115%; for `N=C(N)N=Nc1ccc(NN=C(N)N)cc1`: 103%; for `COc1ccccc1CNC(=O)C1c2ccccc2C(=O)N(CC(C)C)C1c1cccs1` (stereo not given): 65.7%. Turning to `Cc1ncc([N+](=O)[O-])n1CCOc1ccc(C(=O)/C=C/c2ccc(C(F)(F)F)cc2)cc1`, the growth was 71.3%.

For the compound `CC(=O)Nc1nc(C)c(C(=O)NN)s1`, the growth was 87.8%. Take `Cc1ccc(-c2nn(CC(=O)N3CCOCC3)c(N)c2C#N)cc1`: the growth is 104%. The same measure for `CC(C)(C)c1ccc([I+]c2ccc(C(C)(C)C)cc2)cc1`: -26% (active).

For the compound `O=C(N/N=C/c1cc([N+](=O)[O-])ccc1O)c1cccc2ccccc12`, the growth is -8.62% (active).

Consider `C#C[C@H](O)/C=C/CCCCCCC#C[C@H](O)CC[C@@H](O)C#CCCCCCC/C=C/[C@@H](O)C#C`, for which the growth is 97.6%. For `O=c1c2cc(Cl)ccc2oc2ccc(OCCCCCN3CCCCCC3)cc12`, the growth is 74.1%. The same measure for `CN1C=CN(Cc2ccc(-c3ccccn3)nc2)[CH-]1.CN1C=CN(Cc2ccc(-c3ccccn3)nc2)[CH-]1.[Au+3]`: -19.2% (active); for `C/C(=N\O)c1ccc(Cl)cc1`: 108%. Regarding `Cc1c(C(=O)NCCC(=O)NO)sc2ncnc(Nc3ccc(NC(=O)Nc4cccc(C(F)(F)F)c4)cc3)c12`, the growth is 97.2%.

Consider `COc1ccc(-c2nc(N=Nc3c(O)[nH]c4ccccc34)nc(N3CCOCC3)c2C#N)cc1`, for which the growth was 71%. The same measure for `CCC1(CC)NC(=O)c2c(c3ccc(Cl)c(Cl)c3n2C)C1C#N` (stereo not given): 106%. The same measure for `CC(O)CN(CC(C)O)c1ccc2c(c1)Cc1cc([N+](=O)[O-])ccc1-2` (stereo not given): 100%; for `NC(=O)c1c(NC(=O)c2cccs2)sc2c1CCC(=O)C2`: 65.2%; for `C=C1C(=O)O[C@H]2[C@H]1CC/C(COC(=O)CCCc1c[nH]c3ccccc13)=C\CC[C@@]1(C)O[C@@H]21`: 23.1%. The same measure for `Cn1c(=O)c2c(ncn2CC(=O)Nc2ccc(S(N)(=O)=O)cc2)n(C)c1=O`: 102%; for `CCCCOc1nc2ccc(Cl)cc2cc1/C=C/C(=O)/C=C/c1ccc(Cl)cc1`: 79.5%; for `COC(=O)c1c2c(c[n+]([O-])c1C)C(=O)C=C(NCc1ccccc1)C2=O`: -74.9% (active). Turning to `O=C(O)c1ccccc1C(=O)Nc1ccc(Cl)cc1`, the growth was 120%. The same measure for `O=[N+]([O-])c1ccc(NC(=S)N/N=C/c2cc3ccccc3n3nnnc23)cc1`: 61.7%. The same measure for `Cc1cc(NC(=O)CNc2nc(Oc3ccc(F)cc3)nc(-c3ccc(F)cc3)n2)ccc1Cl`: 92.5%.

The values above are taken from PubChem BioAssay (NCI).
